Screens: PubChem BioAssay, University of Kansas High Throughput Screening Laboratory
Pf apPOL block: Pf-apPOL DNA polymerase inhibition | actives 0.25% (n = 210,000) | Recombinant Pf-apPOL, molecular beacon fluorescence, 1.5 h | inhibition, % at 10 µM
mHTT CaM bind: mHTT-calmodulin interaction abrogation; actives 3.6% (n = 190,000); P42858; inhibition, % at 15 µM; AID 1671202; AlphaScreen His-mHTT/GST-CaM binding, luminescence;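 further: 0% = both proteins with DMSO and 100% = one protein alone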
The depositor's hits bear a star. A selection: hits, their analogues and other compounds. The true share with any hit is near 3.6%. No stated cut-off is given here; in the data, active means inhibition above about 50%; inactive means the rest.

How did Cn1cc2c3c(cccc31)CN(C(=O)c1ccc(Cl)cc1)CC2 do in these assays?
Pf apPOL block: -4; mHTT CaM bind: 54*

Results for Clc1ccc(-c2csc(Nc3ccccc3)n2)s1 ?
Pf apPOL block: -2

What do the screens show for `CSc1cc(-c2cccs2)[nH]c(=O)c1C#N`?
Pf apPOL block: -4

How did CC(C(=O)NCc1ccccn1)N1CCN(c2ccccc2Cl)CC1 (stereo not drawn) do in these assays?
Pf apPOL block: -24; mHTT CaM bind: 75*

What do the screens show for `O=C(NC(Nc1ccccc1)C(Cl)(Cl)Cl)c1ccc(F)cc1` (stereo not drawn)?
Pf apPOL block: -4; mHTT CaM bind: -9

How did O=C(c1cc(C2CC2)[nH]n1)N1CCc2nc3cc(-c4ccccc4Cl)[nH]n3c(=O)c2C1 do in these assays?
Pf apPOL block: 26; mHTT CaM bind: 59*

What do the screens show for `O=C(Cc1ccc(F)cc1)N1CCc2[nH]cnc2C1c1ccncc1` (stereo not drawn)?
Pf apPOL block: 0; mHTT CaM bind: 8

How did COc1ccc(-c2cc(OC)c3c(C)oc(C)c3c(=O)c2)cc1 do in these assays?
Pf apPOL block: 7; mHTT CaM bind: 54*

What do the screens show for `Cc1ccc(C)c(CN2C(=O)NC3(CCN(C(=O)Cc4ccc(Cl)cc4)CC3)C2=O)c1`?
Pf apPOL block: -4; mHTT CaM bind: 58*

Results for O=C(O)c1cccc(NC(=O)c2nccnc2C(=O)O)c1 ?
Pf apPOL block: -3; mHTT CaM bind: -1

How did COc1ccc(CNc2cc([N+](=O)[O-])ccc2OC)cc1 do in these assays?
Pf apPOL block: -2; mHTT CaM bind: -41

Results for Cc1nc2nc(CC(=O)NCc3ccccc3)nn2c(C)c1Cc1cccc(Cl)c1 ?
Pf apPOL block: -4; mHTT CaM bind: 63*

How did Cc1sc2ccn(C)c(=O)c2c1C(=O)N1CCN(c2ccc(Cl)cc2)CC1 do in these assays?
Pf apPOL block: -6; mHTT CaM bind: 70*

Results for COc1cccc(CN2CCN(c3ccccc3OC)C(=O)C2C)c1 (stereo not drawn) ?
Pf apPOL block: 0; mHTT CaM bind: 23

How did Cc1cc(C)nc(SCC(=O)c2ccc(C(C)C)cc2)n1 do in these assays?
Pf apPOL block: -2; mHTT CaM bind: -14

What do the screens show for `O=C1C(=Cc2ccc(Br)o2)C(=O)c2ccccc21`?
Pf apPOL block: 0; mHTT CaM bind: 77*

How did COCC(=O)N1CCc2c(c(C(=O)NCc3ccccc3)nn2C)C1 do in these assays?
Pf apPOL block: 2; mHTT CaM bind: 19

What do the screens show for `S=C(NCc1ccc2[nH]c3c(c2c1)CCCC3)NC1CCCCC1`?
Pf apPOL block: -3; mHTT CaM bind: 40

How did CS(=O)(=O)N1CCCC(C(=O)Nc2nnc(-c3ccno3)o2)C1 (stereo not drawn) do in these assays?
Pf apPOL block: 2; mHTT CaM bind: 50*

Results for Cc1cc2nc(CN3CCN(c4ccccn4)CC3)c(=O)[nH]c2cc1C ?
Pf apPOL block: -4; mHTT CaM bind: -5

How did COc1ccc(C2=CC(c3cccc(C)c3)n3ncnc3N2)cc1 (stereo not drawn) do in these assays?
Pf apPOL block: -5; mHTT CaM bind: 5

How did O=C(Nc1ccc(Cl)c(Cl)c1)c1cc(S(=O)(=O)NCc2ccco2)ccc1F do in these assays?
Pf apPOL block: -4; mHTT CaM bind: 100*

What do the screens show for `Cc1ccc(CN2CCCCC2c2nc(-c3cccnc3)no2)cc1` (stereo not drawn)?
Pf apPOL block: -2; mHTT CaM bind: 9

Results for O=C(NCCC1=CCCCC1)C1CC1 ?
Pf apPOL block: -15; mHTT CaM bind: -8

Results for O=C(c1ccc(Cl)c(Cl)c1)N1CCC(=O)N([C@H](COCc2ccc(Cl)cc2)Cc2ccccc2)CC1 ?
Pf apPOL block: 1; mHTT CaM bind: 100*

What do the screens show for `COc1cccc(C2=NN(C(=O)CN3CCOCC3)C(c3ccccc3F)C2)c1` (stereo not drawn)?
Pf apPOL block: 0; mHTT CaM bind: 29

How did O=C(NCc1ccccc1F)C1CCN(c2cc(N3CCCCC3)ncn2)CC1 do in these assays?
Pf apPOL block: 1; mHTT CaM bind: 5

What do the screens show for `COc1cccc(OCc2noc(-c3cccc(F)c3)n2)c1`?
Pf apPOL block: -1; mHTT CaM bind: -62

Results for COCCNC(=O)c1ccc2c(c1)ncn2-c1cccc(Cl)c1 ?
Pf apPOL block: 4; mHTT CaM bind: 4

Results for Cc1cc(O)c(C(C)(C)C)cc1Sc1cc(C(C)(C)C)c(O)cc1C ?
mHTT CaM bind: 100*

Results for CC[C@H]1C(c2ccc(F)cc2)=NN(c2ccccc2)[C@@H]1CO ?
Pf apPOL block: -6; mHTT CaM bind: -58

Results for CCC(=O)NC(c1ccc(Cl)cc1)c1ccc2cccnc2c1O (stereo not drawn) ?
Pf apPOL block: -3; mHTT CaM bind: 100*

Results for Cc1nn(Cc2ccc(C(=O)Nc3ccc(Br)c4cccnc34)cc2)c(C)c1Cl ?
Pf apPOL block: -10; mHTT CaM bind: 3

How did O=C(O)C1CCN(S(=O)(=O)c2ccc(Cl)cc2)CC1 do in these assays?
Pf apPOL block: -5; mHTT CaM bind: -12

What do the screens show for `COc1cc(/C=C2/C(=O)NC(=O)N(Cc3ccc(F)cc3)C2=O)cc(OC)c1OC`?
Pf apPOL block: 0; mHTT CaM bind: 24

Results for CC(=O)c1ccc2c3c([nH]c2c1)CCCC3 ?
Pf apPOL block: -6; mHTT CaM bind: 0

What do the screens show for `CCOc1ccccc1C(=O)N1CCCN(c2ncccc2-c2nc(C)no2)CC1`?
Pf apPOL block: -7; mHTT CaM bind: 0

What do the screens show for `CCOc1ccccc1C(=O)N1CCc2c(c(C(=O)NCc3cccc(C)c3)nn2C)C1`?
Pf apPOL block: -11; mHTT CaM bind: 42

How did O=C(NCc1ccc2c(c1)OCO2)C1CCCN(c2nnc3ccc(Cl)cn23)C1 (stereo not drawn) do in these assays?
Pf apPOL block: 1; mHTT CaM bind: 22

What do the screens show for `COc1ccc(CNc2ccccc2)cc1C`?
Pf apPOL block: -2; mHTT CaM bind: 8

Results for COc1ccc(-c2cc3n(n2)CCCN(Cc2ccccc2C)C3)cc1OC ?
Pf apPOL block: 2; mHTT CaM bind: 73*

What do the screens show for `COC(=O)CN1C(=O)C(=Cc2ccc(O)c(OC)c2)SC1=S`?
Pf apPOL block: -18; mHTT CaM bind: 58*

How did COCC(=O)N1CCc2c(c(C(=O)NCc3ccc(Cl)cc3)nn2C)C1 do in these assays?
Pf apPOL block: -1; mHTT CaM bind: 18

Results for COc1cc(C(CCN2CCCC2)c2c(OC)cc(OC)c3c2OC(=O)CC3c2ccc(N(C)C)cc2)cc(OC)c1OC (stereo not drawn) ?
Pf apPOL block: -4; mHTT CaM bind: 75*

Results for COc1ccc(C(=O)N2CCc3cn(C)c4cccc(c34)C2)cc1 ?
Pf apPOL block: -2; mHTT CaM bind: 55*

How did COc1ccc(CNC2CCCC2)cc1Br do in these assays?
Pf apPOL block: -7; mHTT CaM bind: 0

How did CCOc1ccc(Nc2nc(-c3ccccc3)cs2)cc1 do in these assays?
Pf apPOL block: -2; mHTT CaM bind: 9

Results for CC(C)c1c(C2CCN(C(=O)c3ccccc3Br)CC2)noc1N ?
Pf apPOL block: -5; mHTT CaM bind: -4

Results for Cn1nc(-c2nc(-c3ccccc3)no2)c2c1CCN(C(=O)c1cccs1)C2 ?
Pf apPOL block: 0; mHTT CaM bind: 21

How did CC(C)N1C(=O)Cc2ccccc2C1C(=O)NC1CCCC1 (stereo not drawn) do in these assays?
Pf apPOL block: -3; mHTT CaM bind: -7

Results for COc1cccc(C2Nc3ccccc3NC3=C2C(=O)CC(c2ccccc2)C3)c1OC (stereo not drawn) ?
Pf apPOL block: 8; mHTT CaM bind: 39
